Laboratory results from PubChem BioAssay AID1159580 (chemical genetic matrix, 2015).
The whole screen tested about 5,500 compounds, of which about 2,000 (36%) were called active. Another 18% or so got no clear call; they are omitted. Rule as the data show it: active = normalized growth mostly below about 0.91 (no sharp cut-off); inconclusive = no clear call, values can overlap the other calls; inactive = mostly above about 0.92. This is one part of the list.

Experiment: chemical genetic growth profiling, strain panel (AID 1159580);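 also: tested at 20 µM; growth read once vehicle control cultures reached saturation at 30 °C; 1 = growth at the plate median or of vehicle wells; lower values mean less growth of the strain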
Details: growth OD

Measured: normalized growth

c1ccc2c(CC3=NCCN3)cccc2c1
inactive: S. cerevisiae deletion strains, locus YJR075W, strain HOC1, hits give low values 1 | S. cerevisiae deletion strains, locus YKL009W, strain mrt4, hits give low values 1.01 | S. cerevisiae deletion strains, locus YKL068W, hits give low values 1.01 | S. cerevisiae deletion strains, locus YKL085W, strain MDH1 (second series), hits give low values 1.02 | S. cerevisiae deletion strains, locus YKL085W, strain MDH1, hits give low values 1.02 | S. cerevisiae deletion strains, locus YKL160W, strain elf1, hits give low values 0.984 | S. cerevisiae deletion strains, locus YKL190W, strain CNB1, hits give low values 1 | S. cerevisiae deletion strains, locus YKR001C, strain vps1, hits give low values 1.01 | S. cerevisiae deletion strains, locus YKR026C, strain gcn3, hits give low values 0.984 | S. cerevisiae deletion strains, locus YKR091W, strain srl3, hits give low values 0.98 | S. cerevisiae deletion strains, locus YLL001W, strain dnm1, hits give low values 0.986 | S. cerevisiae deletion strains, locus YLL026W, hits give low values 0.997 | S. cerevisiae deletion strains, locus YLL041C, strain sdh2, hits give low values 0.972 | S. cerevisiae deletion strains, locus YLR027C, strain aat2, hits give low values 0.973 | S. cerevisiae deletion strains, locus YLR039C, strain RIC1, hits give low values 1.04 | S. cerevisiae deletion strains, locus YLR058C, strain SHM2, hits give low values 1.01 | S. cerevisiae deletion strains, locus YLR102C, strain apc9, hits give low values 1.02 | S. cerevisiae deletion strains, locus YLR113W, strain HOG1, hits give low values 0.991 | S. cerevisiae deletion strains, locus YLR221C, strain rsa3, hits give low values 0.995 | S. cerevisiae deletion strains, locus YLR258W, strain gsy2, hits give low values 0.991 | S. cerevisiae deletion strains, locus YLR262C, strain YPT6 (second series), hits give low values 0.97 | S. cerevisiae deletion strains, locus YLR262C, strain YPT6, hits give low values 1.03 | S. cerevisiae deletion strains, locus YLR268W, strain sec22, hits give low values 1.02 | S. cerevisiae deletion strains, locus YLR320W, strain mms22, hits give low values 0.979 | S. cerevisiae deletion strains, locus YLR330W, strain CHS5, hits give low values 1.01 | S. cerevisiae deletion strains, locus YLR342W, strain FKS1 (second series), hits give low values 1.03 | S. cerevisiae deletion strains, locus YLR342W, strain FKS1, hits give low values 0.971 | S. cerevisiae deletion strains, locus YLR357W, strain rsc2, hits give low values 0.942 | S. cerevisiae deletion strains, locus YLR370C, strain arc18, hits give low values 0.978 | S. cerevisiae deletion strains, locus YLR371W, strain rom2, hits give low values 1.04 | S. cerevisiae deletion strains, locus YLR384C, strain iki3, hits give low values 0.962 | S. cerevisiae deletion strains, locus YLR418C, strain cdc73, hits give low values 1.02 | S. cerevisiae deletion strains, locus YML016C, strain PPZ1, hits give low values 1.01 | S. cerevisiae deletion strains, locus YML032C, strain rad52, hits give low values 1.03 | S. cerevisiae deletion strains, locus YML120C, strain ndi1, hits give low values 0.977 | S. cerevisiae deletion strains, locus YML124C, strain tub3, hits give low values 1.02 | S. cerevisiae deletion strains, locus YMR058W, strain fet3, hits give low values 0.976 | S. cerevisiae deletion strains, locus YMR078C, strain ctf18, hits give low values 1.02 | S. cerevisiae deletion strains, locus YMR125W, strain sto1, hits give low values 0.938 | S. cerevisiae deletion strains, locus YMR129W, hits give low values 0.96 | S. cerevisiae deletion strains, locus YMR205C, strain PFK2, hits give low values 0.987 | S. cerevisiae deletion strains, locus YMR223W, strain ubp8, hits give low values 1.01 | S. cerevisiae deletion strains, locus YMR231W, strain pep5, hits give low values 0.981 | S. cerevisiae deletion strains, locus YMR263W, strain SAP30, hits give low values 1 | S. cerevisiae deletion strains, locus YMR307W, strain GAS1, hits give low values 1.01 | S. cerevisiae deletion strains, locus YNL067W, strain RPL9B, hits give low values 1 | S. cerevisiae deletion strains, locus YNL071W, strain lat1, hits give low values 0.961 | S. cerevisiae deletion strains, locus YNL128W, strain TEP1, hits give low values 1.01 | S. cerevisiae deletion strains, locus YNL153C, strain GIM3, hits give low values 1 | S. cerevisiae deletion strains, locus YNL183C, strain NPR1, hits give low values 0.957 | S. cerevisiae deletion strains, locus YNL209W, strain ssb2, hits give low values 0.968 | S. cerevisiae deletion strains, locus YNL233W, strain BNI4, hits give low values 1.01 | S. cerevisiae deletion strains, locus YNL248C, strain rpa49, hits give low values 0.963 | S. cerevisiae deletion strains, locus YNL250W, strain rad50, hits give low values 1.02 | S. cerevisiae deletion strains, locus YNL271C, strain bni1, hits give low values 1.02 | S. cerevisiae deletion strains, locus YNL298W, strain CLA4, hits give low values 1.01 | S. cerevisiae deletion strains, locus YNL307C, strain MCK1, hits give low values 1.03 | S. cerevisiae deletion strains, locus YNL322C, strain KRE1 (second series), hits give low values 0.958 | S. cerevisiae deletion strains, locus YNL322C, strain KRE1, hits give low values 1 | S. cerevisiae deletion strains, locus YNR049C, strain mso1, hits give low values 0.982 | S. cerevisiae deletion strains, locus YNR052C, strain pop2, hits give low values 1.02 | S. cerevisiae deletion strains, locus YOL006C, strain TOP1, hits give low values 1.03 | S. cerevisiae deletion strains, locus YOL012C, strain htz1 0.662 | S. cerevisiae deletion strains, locus YOL147C, strain pex11, hits give low values 1.02 | S. cerevisiae deletion strains, locus YOR001W, strain rrp6, hits give low values 0.934 | S. cerevisiae deletion strains, locus YOR061W, strain CKA2, hits give low values 1.01 | S. cerevisiae deletion strains, locus YOR069W, strain VPS5, hits give low values 1 | S. cerevisiae deletion strains, locus YOR070C, strain gyp1, hits give low values 1.01 | S. cerevisiae deletion strains, locus YOR080W, strain dia2, hits give low values 0.965 | S. cerevisiae deletion strains, locus YOR083W, strain WHI5, hits give low values 0.994 | S. cerevisiae deletion strains, locus YOR106W, strain vam3, hits give low values 0.97 | S. cerevisiae deletion strains, locus YOR136W, strain idh2, hits give low values 1.02 | S. cerevisiae deletion strains, locus YOR144C, strain elg1, hits give low values 1.02 | S. cerevisiae deletion strains, locus YOR184W, strain ser1, hits give low values 1.02 | S. cerevisiae deletion strains, locus YOR231W, strain MKK1, hits give low values 1.02 | S. cerevisiae deletion strains, locus YOR265W, strain rbl2, hits give low values 0.987 | S. cerevisiae deletion strains, locus YOR270C, strain vph1, hits give low values 0.914 | S. cerevisiae deletion strains, locus YOR290C, strain snf2, hits give low values 0.984 | S. cerevisiae deletion strains, locus YOR316C, strain cot1, hits give low values 1.03 | S. cerevisiae deletion strains, locus YPL051W, strain arl3, hits give low values 0.988 | S. cerevisiae deletion strains, locus YPL055C, strain LGE1, hits give low values 1.02 | S. cerevisiae deletion strains, locus YPL078C, strain atp4, hits give low values 0.981 | S. cerevisiae deletion strains, locus YPL106C, strain sse1, hits give low values 0.968 | S. cerevisiae deletion strains, locus YPL240C, strain hsp82, hits give low values 0.997 | S. cerevisiae deletion strains, locus YPL241C, strain CIN2, hits give low values 1 | S. cerevisiae deletion strains, locus YPL256C, strain CLN2, hits give low values 0.987 | S. cerevisiae deletion strains, locus YPR119W, strain clb2, hits give low values 1.02 | S. cerevisiae deletion strains, locus YPR141C, strain kar3, hits give low values 1.03 | S. cerevisiae deletion strains, locus YPR163C, strain tif3, hits give low values 1.02 | S. cerevisiae deletion strains, locus YPR167C, strain met16, hits give low values 1.02 | S. cerevisiae deletion strains, strain wtn01, hits give low values 1.02 | S. cerevisiae strains, strain wild type, hits give low values 1
